Hit rate of the full screen: of about 5,500 compounds, about 2,000 (36%) were called active. Not shown: some 18% with an inconclusive outcome. No stated cut-off is given here; in the data, active means normalized growth mostly below about 0.91 (no sharp cut-off); inconclusive means no clear call, values can overlap the other calls; inactive means mostly above about 0.92. The list shows a part of the results.
Test: chemical genetic growth profiling, strain panel (AID 1159580);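 further: tested at 20 µM; growth read once vehicle control cultures reached saturation at 30 °C; 1 = growth at the plate median or of vehicle wells; lower values mean less growth of the strain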
Details: S. cerevisiae deletion strains, growth OD

Measured: normalized growth

COc1cc(N)c(Cl)cc1C(=O)NC1CCN(Cc2ccccc2)CC1
inactive: locus YAL013W, strain DEP1, hits give low values 0.997 | locus YAL021C, strain ccr4, hits give low values 1 | locus YAL026C, strain drs2, hits give low values 1 | locus YAL030W, strain snc1, hits give low values 1 | locus YBL061C, strain skt5, hits give low values 0.997 | locus YBR009C, strain hhf1, hits give low values 0.999 | locus YBR021W, strain FUR4, hits give low values 1.07 | locus YBR023C, strain chs3, hits give low values 0.995 | locus YBR171W, strain sec66, hits give low values 0.999 | locus YBR229C, strain ROT2, hits give low values 0.988 | locus YBR231C, strain swc5, hits give low values 1 | locus YBR279W, strain paf1, hits give low values 0.999 | locus YCL011C, strain gbp2, hits give low values 0.994 | locus YCL016C, strain dcc1, hits give low values 1 | locus YCL029C, strain bik1, hits give low values 0.962 | locus YCL061C, strain MRC1, hits give low values 0.984 | locus YCL069W, strain vba3, hits give low values 0.993 | locus YCR088W, strain abp1, hits give low values 0.993 | locus YDL005C, strain med2, hits give low values 0.996 | locus YDL035C, strain GPR1, hits give low values 1 | locus YDL040C, strain nat1, hits give low values 0.992 | locus YDL074C, strain BRE1, hits give low values 0.97 | locus YDL101C, strain DUN1, hits give low values 0.981 | locus YDL134C, strain PPH21, hits give low values 0.999 | locus YDL185W, strain tfp1, hits give low values 0.954 | locus YDL192W, strain arf1, hits give low values 0.992 | locus YDR001C, strain nth1, hits give low values 0.999 | locus YDR069C, strain doa4, hits give low values 0.992 | locus YDR101C, strain arx1, hits give low values 0.982 | locus YDR137W, strain rgp1, hits give low values 1.01 | locus YDR150W, strain NUM1, hits give low values 0.987 | locus YDR159W, strain sac3, hits give low values 1 | locus YDR162C, strain NBP2, hits give low values 0.996 | locus YDR195W, strain ref2 0.986 | locus YDR297W, strain sur2, hits give low values 0.994 | locus YDR318W, strain mcm21, hits give low values 0.981 | locus YDR334W, strain swr1, hits give low values 0.998 | locus YDR335W, strain msn5, hits give low values 0.986 | locus YDR388W, hits give low values 0.993 | locus YDR392W, strain spt3, hits give low values 0.995 | locus YDR502C, strain sam2, hits give low values 1.01 | locus YEL003W, strain gim4, hits give low values 0.999 | locus YEL037C, strain rad23, hits give low values 0.996 | locus YEL061C, strain CIN8 (second series), hits give low values 0.998 | locus YEL061C, strain CIN8, hits give low values 0.995 | locus YER015W, strain faa2, hits give low values 1 | locus YER016W, strain bim1, hits give low values 0.994 | locus YER110C, hits give low values 0.995 | locus YER111C, strain swi4, hits give low values 0.991 | locus YER155C, strain BEM2 (second series), hits give low values 0.988 | locus YER155C, strain BEM2, hits give low values 0.982 | locus YER167W, strain BCK2, hits give low values 0.996 | locus YFR010W, strain ubp6, hits give low values 0.999 | locus YGL078C, strain dbp3, hits give low values 0.996 | locus YGL086W, strain mad1, hits give low values 1 | locus YGL167C, strain pmr1, hits give low values 1 | locus YGL173C, strain kem1, hits give low values 0.998 | locus YGL227W, strain vid30, hits give low values 0.998 | locus YGL240W, strain doc1, hits give low values 0.997 | locus YGL248W, strain PDE1, hits give low values 1 | locus YGL253W, strain hxk2, hits give low values 0.992 | locus YGR078C, strain PAC10, hits give low values 0.982 | locus YGR135W, strain pre9, hits give low values 0.998 | locus YGR229C, strain SMI1, hits give low values 1.02 | locus YGR252W, strain gcn5, hits give low values 1.15 | locus YHR013C, strain ard1, hits give low values 0.996 | locus YHR027C, strain rpn1, hits give low values 1 | locus YHR030C, strain SLT2, hits give low values 0.996 | locus YHR079C, strain IRE1 (second series), hits give low values 0.977 | locus YHR094C, strain hxt1, hits give low values 0.974 | locus YHR129C, strain ARP1, hits give low values 0.993 | locus YHR142W, strain chs7, hits give low values 0.993 | locus YHR200W, strain rpn10, hits give low values 0.989 | locus YIL066C, strain RNR3, hits give low values 0.98 | locus YIL073C, strain SPO22, hits give low values 0.997 | locus YIL125W, strain kgd1, hits give low values 0.997 | locus YIR030C, strain dcg1, hits give low values 0.988 | locus YJL092W, strain hpr5, hits give low values 0.987 | locus YJL095W, strain BCK1 (second series), hits give low values 0.998 | locus YJL095W, strain BCK1, hits give low values 0.999 | locus YJL115W, strain asf1, hits give low values 0.987 | locus YJL129C, strain trk1, hits give low values 0.992 | locus YJL134W, strain LCB3, hits give low values 0.998 | locus YJL154C, strain vps35, hits give low values 1 | locus YJL164C, strain tpk1, hits give low values 1 | locus YJL166W, strain qcr8, hits give low values 0.996 | locus YJL168C, strain set2, hits give low values 0.99 | locus YJL187C, strain SWE1 (second series), hits give low values 0.966 | locus YJL187C, strain SWE1, hits give low values 0.99

— PubChem BioAssay AID1159580 (chemical genetic matrix, 2015)
